# Bioassay records: PubChem, National Center for Advancing Translational Sciences (NCATS)
# VDR inhibitor – vitamin D3 receptor (human) inhibition | P11473 | VDR-SRC2-3 peptide fluorescence polarization, 2 h | Potency, µM, for inactives: max response, negative = inhibition, actives largely listed as inhibitors | actives 0.93% (n = 400,000); further: potency means the concentration at half of the fitted maximal effect; on the % scale 0 is the no-effect control and ±100 the full control effect
#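 Signal is fluorescence polarization, reporting how far test compounds block the interaction of VDR with the SRC2-3 coregulator peptide after a 2 h room-temperature incubation.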
# Vif-A3F inh – Vif-A3F binding inhibition | actives 0.2% (n = 390,000) | HeLa A3F-eYFP + Vif (tagged APOBEC3F with the HIV-1 protein that degrades it), YFP fluorescence increase | Potency, µM (highest dose often 46.1 µM), for the others: at the top dose activity, negative = active; further: potency means the concentration at half of the fitted maximal effect; % of control where 0% means no effect; nearly all actives have a fitted effect of over 65% in size
#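 HeLa cells stably expressing A3F-eYFP plus Vif, plated and incubated overnight at 37 deg C, then exposed to compounds overnight at 37 deg C. Blocked degradation read as raised yellow fluorescence (Ex 488/Em 500-530).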
# TSHR antagonist – antagonists of human thyroid stimulating hormone receptor. P16473. TSHR-expressing cells, TSH-stimulated cAMP HTRF, 2 h; stronger effect = lower value. activity change, negative = inhibition, % at 11.5 µM. actives 0.2% (n = 330,000). AID 504810;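 active means activity change below a set negative limit, meaning inhibition stronger than a set level, cut at about -70% in these data; inconclusive means activity change between two set negative limits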; further: on the % scale 0 is the no-effect control and ±100 the full control effect
# Target sequence (P16473 whole entry, looked up): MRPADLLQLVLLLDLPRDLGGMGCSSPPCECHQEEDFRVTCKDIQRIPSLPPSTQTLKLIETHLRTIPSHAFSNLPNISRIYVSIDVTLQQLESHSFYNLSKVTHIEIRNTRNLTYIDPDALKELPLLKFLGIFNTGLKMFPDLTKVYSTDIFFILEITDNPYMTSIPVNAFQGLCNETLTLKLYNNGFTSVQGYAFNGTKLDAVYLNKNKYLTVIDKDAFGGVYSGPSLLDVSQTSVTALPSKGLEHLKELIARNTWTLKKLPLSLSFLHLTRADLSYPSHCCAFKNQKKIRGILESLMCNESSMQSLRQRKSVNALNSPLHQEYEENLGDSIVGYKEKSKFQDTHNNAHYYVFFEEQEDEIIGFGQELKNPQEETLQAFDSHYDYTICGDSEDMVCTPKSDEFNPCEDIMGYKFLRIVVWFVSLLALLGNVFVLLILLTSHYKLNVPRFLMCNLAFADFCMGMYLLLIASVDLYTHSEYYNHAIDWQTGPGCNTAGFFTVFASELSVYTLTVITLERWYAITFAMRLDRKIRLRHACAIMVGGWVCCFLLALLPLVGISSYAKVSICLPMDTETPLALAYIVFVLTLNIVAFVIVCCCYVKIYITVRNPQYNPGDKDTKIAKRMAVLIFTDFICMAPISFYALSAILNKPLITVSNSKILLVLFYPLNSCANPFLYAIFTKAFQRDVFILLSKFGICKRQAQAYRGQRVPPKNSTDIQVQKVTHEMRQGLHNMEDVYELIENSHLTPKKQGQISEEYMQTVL
#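 Inhibition of cAMP made by TSHR-expressing cells under TSH stimulation (4nM final, EC80; 2 h, 37 deg C) is quantified with a one-step lysis HTRF kit, anti-cAMP cryptate versus cAMP-d2.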
# Vif-A3G inh – Vif-A3G binding inhibition | AID 602310 | actives 0.076% (n = 410,000) | Q9HC16 | Potency, µM (doses to about 46.1 µM), for inactives: at the highest dose activity, negative = active, hits mostly inhibitors | HeLa A3G-eYFP + Vif (tagged APOBEC3G with the HIV-1 protein that degrades it), YFP fluorescence, overnight; further: potency means the concentration at half of the fitted maximal effect; on the % scale 0 is the no-effect control and ±100 the full control effect; nearly all actives have a fitted effect of over 60% in size
#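 Read-out is eYFP fluorescence (Ex 488/Em 500-530) from Vif-expressing HeLa A3G-eYFP cells; more signal means A3G escaped Vif-mediated degradation. Cells plated overnight, compound pinned in, incubated overnight at 37 deg C.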
# PLK1 PBD block – blocks phosphopeptide binding to human PLK1 polo-box domain; P53350; Plk1 PBD binding of FITC phosphopeptide, fluorescence polarization; Potency, µM, inactives show max response, negative = inhibition, most hits filed as inhibitors; actives 2.8% (n = 360,000); further: potency means the concentration at half of the fitted maximal effect; series mostly up to about 57 µM; on the % scale 0 is the no-effect control and ±100 the full control effect; nearly all actives have a fitted effect of over 65% in size
# The depositor's hits bear a star; ? = inconclusive; . = not tested or not shown. In the library only some 3.1% were active in any assay of this set; here they are far more common. Unless noted, the call rests on the fitted dose curve; in most records, active means well fitted curve in the direction sought with a large enough effect; inconclusive means small, poorly fitted or top-dose-only effect, or another doubt; inactive means no such curve, though single readings can be large; an effect the other way counts as inactive or inconclusive.
SMILES,VDR inhibitor,Vif-A3F inh,TSHR antagonist,Vif-A3G inh,PLK1 PBD block
COc1cccc([C@@H]2Oc3ccc(OC)cc3C(=O)[C@H]2OC(=O)NS(=O)(=O)c2ccc(C)cc2)c1,0%,.,.,.,.
COc1ccc(NC(=S)N(CCCN2CCC(C)CC2)Cc2cccs2)cc1Cl,-25%,-4%,-6,4%,17µM*
CCc1ccc(/C=C2/SC(N3CCOCC3)=NC2=O)cc1,7%,-2%,-4,-4%,?
O=C(CCN1C(=O)/C(=C/c2ccc(Cl)cc2)SC1=S)Nc1ccc(C(=O)O)cc1,0%,3%,-3,2%,30µM*
COc1ccc(NC(=O)/C(Cl)=C(/Cl)S(=O)(=O)Cc2ccccc2)cn1,35µM*,-13%,?,-26%,5.3µM*
Cc1ccc(S(=O)(=O)NCCc2sc3nc(-c4ccccc4)nn3c2C)cc1C,12%,-11%,.,-1%,.
Cn1ncc2c(=S)[nH]c(=S)[nH]c21,.,.,.,.,27µM*
O=S(c1cc(Cl)cc(Cl)c1O)c1cc(Cl)cc(Cl)c1O,40µM*,.,.,.,?
CCCCCCCCCCCCCCCCOCC(COP(=O)([O-])OCC[N+](C)(C)C)OC (stereo not given),-1%,.,.,.,.
Cc1cc(C)c2c(N)c(C(=O)Nc3ccccc3Br)sc2n1,63%,-17%,-5,-6%,-5%
COC(=O)C1=C[C@@H](C(=O)OC)C2C3=C(C(=O)[C@]2(CC(C)C)NC(=O)c2ccccc2)[C@H](C)n2c(=O)n(C)c(=O)n2[C@@H]3C1 (stereo not given in full),-15%,.,.,1%,.
CCCC[C@@H]1CCCO[C@@](C(=O)NCc2ccccc2)(C(F)(F)F)C1,?,.,.,1%,.
Cc1cccc(C)c1OCc1nnc(NC(=O)CSc2ccc(Cl)cc2)s1,4%,3%,5,0%,-6%
C[n+]1ccccc1/C=C1\Sc2ccccc2N1CCO,-2%,-12%,-1,-15%,10%
CN(C)C(=O)c1cc(C(=O)c2ccccc2C(F)(F)F)c[nH]1,-2%,1%,4,0%,27µM*
Cc1oc2cc(O)ccc2c(=O)c1Oc1ccccc1,-10%,-16%,-7,-6%,3µM*
CCN(CC)C(=O)CSc1nnc2nnc3cc(OC)ccc3n12,3%,-1%,-3,-8%,24µM*
CCC(=O)N1CCc2cc(Br)cc(S(=O)(=O)CCC(=O)NCCc3ccccc3Cl)c21,-7%,0%,.,-5%,.
CC(=O)NCCNc1ncnc2ccc(-c3cccc(NS(C)(=O)=O)c3)cc12,45µM*,.,.,.,.
COc1cccc(/C=N/Nc2ccnc(=O)[nH]2)c1O,-10%,5%,-11,-13%,1%
CCCc1c(C)c2cccc(C)c2[nH]c1=O,3%,.,-10,0%,-7%
Cc1ccc(-n2cccc2/C=C2\C(=N)N3N=C(c4ccco4)SC3=NC2=O)cc1,5%,0%,-11,4%,30µM*
COc1ccc(-c2nc3ccc(NC(=O)COC(C)=O)cc3c(=O)n2Cc2ccccc2)cc1COc1ccc(NC(C)=O)cc1,-21%,.,.,.,.
Oc1ccc2ccccc2c1CN1CCOCC1,?,-2%,-15,1%,27µM*
CCN1C(=O)N[C@@H](CCc2ccccc2)C(C(C)=O)=C1C,?,2%,.,-5%,27µM*
SMILES,VDR inhibitor,Vif-A3F inh,TSHR antagonist,Vif-A3G inh,PLK1 PBD block
COc1ccc(N2CCN(C(=O)c3[nH]c4ccc(OC)cc4c3C)CC2)cc1,-21%,21%,-8,-1%,27µM*
Cc1ccc(C(=O)/C=C/c2ccc(F)cc2)o1,?,-15%,3,?,-7%
COc1ccc(N2CCN(S(=O)(=O)c3ccc4c(c3)CC(C)N4C(C)=O)CC2)cc1 (stereo not given),1%,-2%,.,7%,.
O=C(COc1ccc2c(c1)CCC2)N1CCc2ccccc21,?,1%,-17,-2%,3.8µM*
CC(=O)c1cccc(NC(=O)c2ccc(C)o2)c1,-17%,4%,1,1%,30µM*
O=c1c2c(-c3ccc([N+](=O)[O-])cc3)csc2nc2n1CCC2,-14%,-3%,15,-7%,27µM*
Cc1cc(CNC(=O)[C@]2(C(F)(F)F)C[C@H](CCC3CCCCC3)CCCO2)nn1C,-18%,.,.,-1%,.
CCC1CC2(C)NC(=O)c3c(sc4c3CC(C)(C)OC4)N2C1=O (stereo not given),?,-5%,-10,0%,12µM*
CCC1Sc2ccc(S(=O)(=O)CCC(=O)Nc3ccccc3Cl)cc2NC1=O (stereo not given),-2%,6%,-131*,0%,-18%
Cc1nc2c3ccccc3n(Cc3ccccc3F)c2s1,45µM*,-16%,-10,?,-8%
CCOC(=O)c1c(NC(=O)/C=C/C(=O)O)sc(C)c1-c1ccc(C)c(C)c1,?,-1%,?,-23%,?
Cc1ccc(S(=O)(=O)N2[C@@H](c3ccccc3F)C(C(=O)O)=CC[C@H]2c2ccc(C(C)C)cc2)cc1,-20%,1%,-3,-6%,?
Cc1ccc(-n2nnnc2SCC(=O)N2CCN(C(=O)c3ccco3)CC2)c(C)c1,-1%,-2%,0,0%,-7%
